Measured values from PubChem BioAssay (Tox21).
Results filed as inconclusive are left out. Activity calls are given as the source filed them. Unless noted, the call rests on the fitted dose curve; in most records, active means well fitted curve in the direction sought with a large enough effect in the repeat runs; inconclusive means weak or mixed curves; inactive means no such curve, though single readings can be large; an effect the other way counts as inactive or inconclusive.

How the values were obtained:
[1] = biological target: Thyrotropin-releasing hormone receptor (Homo sapiens) (UniProt P34981); assay: qHTS assay to identify small molecule agonists of the thyrotropin-releasing hormone receptor (TRHR) signaling pathway (AID 1346891; calls by dose curve;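 further: HEK293 cells expressing TRHR with calcium dye readout; series mostly up to about 58 µM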)
Summary of the method: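 Overnight-plated (18 h, 37 °C, 5% CO2) TRHR-Hek293 cells; 2 h calcium dye at 37 °C; compound in DMSO; 3-min kinetic fluorescence read.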

[2] = Human pregnane X receptor (PXR) small molecule agonists, qHTS cell viability counter screen (AID 1346977); further: nearly all actives have a fitted effect of over 50% in size
Summary of the method: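 After a 5hr pre-incubation, PXR-Luc HepG2 cells received compounds plus positive control in DMSO and were kept 24hr at 37C. Cell viability was quantified by fluorescence from CellTiter-Fluor added for the final hour.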

[3] = Caspase-3/7 induction in HepG2 cells by small molecules, qHTS assay (AID 1346978); further: nearly all actives have a fitted effect of over 15% in size
Summary of the method: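 Caspase-3/7 induction was measured by Caspase-Glo 3/7 luminescence (30 min, room temperature) after a 17 hr compound exposure of wild-type HepG2 cells seeded at 2,000 per well and pre-incubated 5 hr.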

[4] = Caspase-3/7 induction in CHO-K1 cells by small molecules, qHTS cell viability counter screen (AID 1346979); further: nearly all actives have a fitted effect of over 35% in size; further: potency means the concentration at half of the fitted maximal effect
Summary of the method: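 Multiplexed with Caspase-Glo 3/7 in CHO-K1 cells, this counter screen added CellTiter-Fluor after 16hr of compound exposure and recorded fluorescence 1hr later.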

[5] = Caspase-3/7 induction in CHO-K1 cells by small molecules, qHTS assay (AID 1346980); further: nearly all actives have a fitted effect of over 15% in size
Summary of the method: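 Luminescent Caspase-Glo 3/7 read (30min, room temperature) quantified apoptosis induction. Cells were wild-type CHO-K1, treated with compound for 17hr at 37 C and 5% CO2.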

[6] = Caspase-3/7 induction in HepG2 cells by small molecules, qHTS cell viability counter screen (AID 1346981); further: series mostly up to about 92 µM; nearly all actives have a fitted effect of over 30% in size
Summary of the method: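 In this quantitative HTS counter screen, compounds delivered in DMSO were left on unmodified HepG2 cells for 16 hr at 37 C. Viability was then determined fluorometrically with CellTiter-Fluor, in parallel with caspase-3/7 induction in the same wells.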

[7] = biological target: Nuclear receptor subfamily 1 group I member 2 (Homo sapiens) (UniProt O75469); assay: Human pregnane X receptor (PXR) small molecule agonists, qHTS assay (AID 1346982); further: nearly all actives have a fitted effect of over 35% in size; further: potency means the concentration at half of the fitted maximal effect
Summary of the method: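 Reporter HepG2 cells expressing PXR-Luc are cultured in charcoal-stripped FBS (5%), treated with compounds for 24 hr at 37 C, and assayed by ONE-Glo luminescence after 30 min at room temperature.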

[8] = biological target: Cytochrome P450 2D6 (Homo sapiens) (UniProt P10635); assay: Cytochrome P450 Family 2 Subfamily D Member 6 (CYP2D6) small molecule antagonists: luciferase reporter qHTS assay (AID 1671196); further: nearly all actives have a fitted effect of over 50% in size; further: potency means the concentration at half of the fitted maximal effect
Summary of the method: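 Test chemicals meet CYP2D6 plus proluciferin substrate (10 min, RT); NADPH regenerating solution then drives turnover for 1 h. Detection reagent halts the reaction; luminescence measured after 20 min.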

[9] = biological target: Cytochrome P450 2C19 (Homo sapiens) (UniProt P33261); assay: Cytochrome P450 Family 2 Subfamily C Member 19 (CYP2C19) small molecule antagonists: luciferase reporter qHTS assay (AID 1671197); further: series mostly up to about 120 µM; nearly all actives have a fitted effect of over 65% in size
Summary of the method: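 First, compounds are pinned into enzyme-substrate mix and held 10 min at room temperature. Second, NADPH regeneration solution is added and plates incubate 1 h at 37C. Third, detection reagent is added and luminescence read after 20 min.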

[10] = biological target: Cytochrome P450 2C9 (Homo sapiens) (UniProt P11712); assay: Cytochrome P450 Family 2 Subfamily C Member 9 (CYP2C9) small molecule antagonists: luciferase reporter qHTS assay (AID 1671198); further: series mostly up to about 120 µM; nearly all actives have a fitted effect of over 50% in size
Summary of the method: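 Enzyme-substrate mix preincubated with compound 10 min at room temperature; reaction started with NADPH regeneration solution, 1 h 37C. Luminescent luciferin product read after 20 min detection reagent.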

[11] = biological target: Cytochrome P450 1A2 (Homo sapiens) (UniProt P05177); assay: Cytochrome P450 Family 1 Subfamily A Member 2 (CYP1A2) small molecule antagonists: luciferase reporter qHTS assay (AID 1671199); further: nearly all actives have a fitted effect of over 50% in size; further: potency means the concentration at half of the fitted maximal effect
Summary of the method: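 Steps: enzyme-substrate mix dispensed; test compounds and furafylline control pinned in; 10 min room temperature; NADPH regeneration solution added, 1 h; reaction stopped with luciferin detection reagent; luminescence read after 20 min.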

[12] = biological target: Voltage-gated inwardly rectifying potassium channel KCNH2 (Homo sapiens) (UniProt Q12809); assay: Human Ether-a-go-go-Related Gene (hERG) channel small molecule antagonists: fluorescence cell-based qHTS assay (AID 1671200)
Summary of the method: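 Cell line hERG-U2OS; dye FluxOR II, 1 h RT dark; Tl+ stimulus; ex 480/em 540 nm, read each second for 2 min.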

[13] = biological target: Cytochrome P450 3A4 (Homo sapiens) (UniProt P08684); assay: Cytochrome P450 Family 3 Subfamily A Member 4 (CYP3A4) small molecule antagonists: luciferase reporter qHTS assay (AID 1671201)
Summary of the method: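 Room-temperature assay throughout: 10 min compound–enzyme/substrate preincubation, 1 h reaction after NADPH regeneration solution, 20 min detection. Luciferin formed from proluciferin substrate is quantified by luminescence.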

[14] = biological target: Nuclear receptor subfamily 1 group I member 2 (Rattus norvegicus) (UniProt Q9R1A7); assay: Rat pregnane X receptor (rPXR) activation by small molecules, qHTS assay (AID 1346983); conditions: rPXR luciferase reporter cells, One-Glo luminescence, 24 h; max activation: hits give high values; further: nearly all actives have a fitted effect of over 20% in size
Summary of the method: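 Luminescent readout (One-Glo luciferase, 30 min room temperature) followed 24 hr compound treatment at 37 C of rPXR cells plated 2,000 per well and preincubated 5hr; qHTS format with compounds delivered in DMSO.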

[15] = biological target: Nuclear receptor subfamily 1 group I member 2 (Homo sapiens) (UniProt O75469); assay: CYP3A4 induction through human pregnane X receptor (PXR) by small molecules, qHTS assay (AID 1346984); further: nearly all actives have a fitted effect of over 40% in size
Summary of the method: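 Induction measured in HepG2-based DPX-2 cells co-expressing human PXR and a CYP3A4 promoter-driven luciferase. After a 24-hour compound exposure, cells received CYP3A4 luciferin substrate at 3uM final for 3 hours, and light output was then recorded.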

[16] = biological target: Nuclear receptor subfamily 1 group I member 2 (Homo sapiens) (UniProt O75469); assay: Human pregnane X receptor (PXR) activation by small molecules, qHTS assay (AID 1346985); further: nearly all actives have a fitted effect of over 40% in size; further: potency means the concentration at half of the fitted maximal effect
Summary of the method: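 DPX-2 cells (HepG2 co-transfected with a PXR response element and a CYP3A4-promoter luciferase construct) were seeded at 2,000 per well, rested 5 hr at 37C, then exposed to DMSO-dissolved compounds for 24 hr. Activation was read as luciferase luminescence.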
On the % scale 0 is the no-effect control and ±100 the full control effect.

Thyrotropin-releasing hormone receptor (Homo sapiens), sequence (P34981 whole entry, looked up): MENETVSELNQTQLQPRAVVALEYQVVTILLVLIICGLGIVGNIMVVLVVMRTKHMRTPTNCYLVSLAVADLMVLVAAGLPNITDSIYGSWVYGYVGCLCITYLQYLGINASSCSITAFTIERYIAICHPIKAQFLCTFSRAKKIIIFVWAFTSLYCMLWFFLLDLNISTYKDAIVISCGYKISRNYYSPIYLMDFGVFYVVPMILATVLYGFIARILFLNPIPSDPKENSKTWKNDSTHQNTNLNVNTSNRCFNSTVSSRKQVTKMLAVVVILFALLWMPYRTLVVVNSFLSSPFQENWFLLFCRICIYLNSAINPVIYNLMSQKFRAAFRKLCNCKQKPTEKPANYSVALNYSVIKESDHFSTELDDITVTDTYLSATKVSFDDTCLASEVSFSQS
Voltage-gated inwardly rectifying potassium channel KCNH2 (Homo sapiens), sequence (Q12809 whole entry, looked up): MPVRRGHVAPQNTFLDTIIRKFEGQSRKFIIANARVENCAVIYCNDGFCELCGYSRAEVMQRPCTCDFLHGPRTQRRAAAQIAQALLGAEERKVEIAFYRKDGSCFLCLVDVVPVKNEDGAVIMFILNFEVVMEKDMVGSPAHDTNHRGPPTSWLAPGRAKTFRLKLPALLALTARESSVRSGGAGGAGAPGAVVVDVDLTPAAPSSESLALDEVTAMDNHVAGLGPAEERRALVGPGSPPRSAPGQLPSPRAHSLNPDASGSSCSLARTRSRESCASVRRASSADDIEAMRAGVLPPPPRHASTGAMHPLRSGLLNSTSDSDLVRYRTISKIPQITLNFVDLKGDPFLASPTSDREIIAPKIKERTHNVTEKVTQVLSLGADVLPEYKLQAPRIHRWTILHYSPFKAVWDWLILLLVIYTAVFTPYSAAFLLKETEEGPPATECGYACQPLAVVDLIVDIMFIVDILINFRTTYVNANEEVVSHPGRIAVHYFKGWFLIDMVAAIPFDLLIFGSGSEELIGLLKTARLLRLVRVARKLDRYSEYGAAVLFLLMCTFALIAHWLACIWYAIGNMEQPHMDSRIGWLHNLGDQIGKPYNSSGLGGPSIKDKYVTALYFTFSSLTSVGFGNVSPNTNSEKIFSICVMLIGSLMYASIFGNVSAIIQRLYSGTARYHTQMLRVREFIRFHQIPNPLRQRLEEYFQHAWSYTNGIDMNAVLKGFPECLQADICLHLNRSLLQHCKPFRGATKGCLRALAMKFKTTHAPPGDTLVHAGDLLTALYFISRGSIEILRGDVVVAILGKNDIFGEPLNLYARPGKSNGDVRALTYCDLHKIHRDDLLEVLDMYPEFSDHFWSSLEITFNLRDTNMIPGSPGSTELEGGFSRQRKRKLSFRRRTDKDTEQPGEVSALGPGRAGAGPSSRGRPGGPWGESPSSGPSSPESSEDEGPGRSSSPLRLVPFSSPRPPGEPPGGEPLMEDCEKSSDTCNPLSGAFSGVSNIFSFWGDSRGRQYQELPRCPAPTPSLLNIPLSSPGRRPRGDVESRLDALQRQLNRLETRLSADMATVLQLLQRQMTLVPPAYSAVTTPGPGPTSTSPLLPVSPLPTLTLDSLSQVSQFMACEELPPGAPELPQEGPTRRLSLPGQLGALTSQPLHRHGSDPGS
Nuclear receptor subfamily 1 group I member 2 (Rattus norvegicus), sequence (Q9R1A7 whole entry, looked up): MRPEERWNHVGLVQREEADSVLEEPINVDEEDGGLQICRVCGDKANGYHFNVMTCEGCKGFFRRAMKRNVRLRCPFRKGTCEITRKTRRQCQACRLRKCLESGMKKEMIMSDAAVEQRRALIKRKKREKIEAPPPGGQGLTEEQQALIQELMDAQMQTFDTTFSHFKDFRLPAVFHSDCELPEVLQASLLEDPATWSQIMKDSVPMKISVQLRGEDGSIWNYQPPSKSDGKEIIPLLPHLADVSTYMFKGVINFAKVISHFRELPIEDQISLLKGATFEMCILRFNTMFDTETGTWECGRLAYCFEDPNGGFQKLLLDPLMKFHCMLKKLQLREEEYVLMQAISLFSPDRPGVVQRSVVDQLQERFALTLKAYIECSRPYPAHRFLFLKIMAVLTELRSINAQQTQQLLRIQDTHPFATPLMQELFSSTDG
Cytochrome P450 1A2 (Homo sapiens), sequence (P05177 whole entry, looked up): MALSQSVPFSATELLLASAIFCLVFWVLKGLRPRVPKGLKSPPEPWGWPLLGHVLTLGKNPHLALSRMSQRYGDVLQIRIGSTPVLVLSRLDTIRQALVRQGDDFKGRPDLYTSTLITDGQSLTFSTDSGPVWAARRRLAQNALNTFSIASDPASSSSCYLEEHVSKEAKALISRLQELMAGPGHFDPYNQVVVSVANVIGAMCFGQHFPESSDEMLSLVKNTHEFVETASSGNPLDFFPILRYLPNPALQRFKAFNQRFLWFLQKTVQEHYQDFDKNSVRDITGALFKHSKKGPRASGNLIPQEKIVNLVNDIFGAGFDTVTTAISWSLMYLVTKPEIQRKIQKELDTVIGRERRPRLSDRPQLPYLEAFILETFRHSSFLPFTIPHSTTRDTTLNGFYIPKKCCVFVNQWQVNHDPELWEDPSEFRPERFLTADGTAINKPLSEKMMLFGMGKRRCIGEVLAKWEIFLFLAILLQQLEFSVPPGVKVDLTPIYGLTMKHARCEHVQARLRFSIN
Cytochrome P450 2D6 (Homo sapiens), sequence (P10635 whole entry, looked up): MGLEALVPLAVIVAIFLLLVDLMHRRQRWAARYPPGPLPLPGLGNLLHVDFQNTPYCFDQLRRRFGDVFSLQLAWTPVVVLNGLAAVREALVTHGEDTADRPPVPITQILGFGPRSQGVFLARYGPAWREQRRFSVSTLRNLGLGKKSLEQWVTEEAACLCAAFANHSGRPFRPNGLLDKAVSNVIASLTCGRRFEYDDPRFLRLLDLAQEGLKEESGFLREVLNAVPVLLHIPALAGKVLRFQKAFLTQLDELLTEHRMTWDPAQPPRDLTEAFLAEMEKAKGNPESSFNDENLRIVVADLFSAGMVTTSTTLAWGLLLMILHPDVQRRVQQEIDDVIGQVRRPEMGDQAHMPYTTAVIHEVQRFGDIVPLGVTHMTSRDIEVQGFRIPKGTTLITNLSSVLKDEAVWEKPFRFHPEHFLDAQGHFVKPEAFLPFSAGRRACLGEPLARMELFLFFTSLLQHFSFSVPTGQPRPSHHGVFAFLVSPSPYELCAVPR
Cytochrome P450 2C19 (Homo sapiens), sequence (P33261 whole entry, looked up): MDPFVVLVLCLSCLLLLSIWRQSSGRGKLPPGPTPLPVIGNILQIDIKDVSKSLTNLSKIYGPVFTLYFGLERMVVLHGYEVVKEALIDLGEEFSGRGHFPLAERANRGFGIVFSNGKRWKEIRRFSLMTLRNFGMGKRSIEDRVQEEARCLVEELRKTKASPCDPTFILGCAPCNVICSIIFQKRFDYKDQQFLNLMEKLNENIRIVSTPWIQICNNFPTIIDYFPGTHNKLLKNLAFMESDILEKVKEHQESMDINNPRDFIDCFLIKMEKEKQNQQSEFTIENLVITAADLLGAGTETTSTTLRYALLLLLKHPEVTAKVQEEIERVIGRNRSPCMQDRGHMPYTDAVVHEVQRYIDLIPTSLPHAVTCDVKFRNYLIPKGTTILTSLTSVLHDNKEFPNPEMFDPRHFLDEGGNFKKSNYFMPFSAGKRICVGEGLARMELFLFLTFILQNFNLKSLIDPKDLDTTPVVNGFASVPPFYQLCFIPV
Cytochrome P450 3A4 (Homo sapiens), sequence (P08684 whole entry, looked up): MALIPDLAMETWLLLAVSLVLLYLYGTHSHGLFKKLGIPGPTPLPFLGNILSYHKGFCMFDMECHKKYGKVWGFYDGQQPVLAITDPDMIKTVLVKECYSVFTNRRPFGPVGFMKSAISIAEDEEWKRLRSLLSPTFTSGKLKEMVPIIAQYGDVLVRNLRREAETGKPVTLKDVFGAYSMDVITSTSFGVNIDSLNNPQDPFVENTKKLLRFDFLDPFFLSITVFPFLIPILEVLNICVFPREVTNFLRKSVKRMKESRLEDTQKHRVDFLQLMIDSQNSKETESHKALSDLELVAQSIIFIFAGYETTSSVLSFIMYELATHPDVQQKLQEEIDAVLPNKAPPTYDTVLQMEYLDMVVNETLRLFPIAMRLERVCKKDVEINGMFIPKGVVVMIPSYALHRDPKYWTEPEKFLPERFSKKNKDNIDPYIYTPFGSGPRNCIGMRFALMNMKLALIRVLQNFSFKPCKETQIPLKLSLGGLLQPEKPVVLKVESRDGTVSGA
Cytochrome P450 2C9 (Homo sapiens), sequence (P11712 whole entry, looked up): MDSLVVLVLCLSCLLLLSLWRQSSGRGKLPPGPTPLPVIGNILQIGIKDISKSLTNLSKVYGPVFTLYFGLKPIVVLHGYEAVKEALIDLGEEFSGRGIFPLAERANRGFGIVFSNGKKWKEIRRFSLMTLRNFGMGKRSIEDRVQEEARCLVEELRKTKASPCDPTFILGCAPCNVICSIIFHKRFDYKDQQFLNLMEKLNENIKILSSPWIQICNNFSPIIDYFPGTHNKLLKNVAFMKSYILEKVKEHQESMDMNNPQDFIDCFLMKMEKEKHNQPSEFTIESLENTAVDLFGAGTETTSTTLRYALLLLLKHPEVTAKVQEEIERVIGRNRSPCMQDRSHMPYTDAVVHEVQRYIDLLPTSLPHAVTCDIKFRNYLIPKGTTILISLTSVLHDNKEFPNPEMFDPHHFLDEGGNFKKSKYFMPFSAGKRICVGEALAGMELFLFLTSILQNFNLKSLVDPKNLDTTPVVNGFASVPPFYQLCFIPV
Nuclear receptor subfamily 1 group I member 2 (Homo sapiens), sequence (O75469 whole entry, looked up): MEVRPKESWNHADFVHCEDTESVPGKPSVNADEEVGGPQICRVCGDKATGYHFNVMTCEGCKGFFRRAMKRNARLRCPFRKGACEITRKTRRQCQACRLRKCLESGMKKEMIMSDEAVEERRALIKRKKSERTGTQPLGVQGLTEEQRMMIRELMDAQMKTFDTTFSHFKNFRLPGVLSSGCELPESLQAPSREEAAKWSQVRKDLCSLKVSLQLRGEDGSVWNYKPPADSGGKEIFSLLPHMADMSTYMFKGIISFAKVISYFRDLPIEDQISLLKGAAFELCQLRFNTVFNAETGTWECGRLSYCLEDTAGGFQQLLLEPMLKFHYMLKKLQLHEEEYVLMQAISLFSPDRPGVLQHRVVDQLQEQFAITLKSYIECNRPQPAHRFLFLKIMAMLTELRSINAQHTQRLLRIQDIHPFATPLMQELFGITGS

O=[N+]([O-])c1nccn1CO[C@@H](CO)[C@H](O)CO
active: Potency [8] 38.9 µM
inactive: Potency [1] | Potency [2] | Potency [3] | Potency [4] | outcome [5] | Potency [6] | Potency [7] | Potency [9] | Potency [10] | Potency [11] | Potency [12] | Potency [13]

CCNCCO
inactive: Potency [1] | Potency [2] | Potency [3] | Potency [4] | outcome [5] | Potency [6] | Potency [7] | Potency [8] | Potency [9] | Potency [10] | Potency [11] | Potency [12] | Potency [13]

CC(=O)Oc1cc(C(C)C)c(OCCN(C)C)cc1C
active: Potency [8] 15.5 µM
inactive: Potency [1] | Potency [2] | Potency [3] | Potency [4] | outcome [5] | Potency [6] | Potency [7] | max activation [14] -1.16% | Potency [15] | Potency [16] | Potency [9] | Potency [10] | Potency [12] | Potency [13]

O=Cc1ccc(F)c(Br)c1
active: Potency [11] 35.6 µM
inactive: Potency [1] | Potency [2] | Potency [3] | Potency [4] | outcome [5] | Potency [6] | Potency [7] | Potency [8] | Potency [9] | Potency [10] | Potency [12] | Potency [13]

FC(F)(F)C(F)(F)C(F)(F)C(F)(F)C(F)(F)C(F)(F)C(F)(F)C(F)(F)Br
inactive: Potency [1] | Potency [2] | Potency [3] | Potency [4] | outcome [5] | Potency [6] | Potency [7] | max activation [14] -2.79% | Potency [15] | Potency [16] | Potency [8] | Potency [9] | Potency [10] | Potency [12] | Potency [13]

CCCCc1ccc2nc(NC(=O)OC)[nH]c2c1
inactive: Potency [1] | Potency [2] | Potency [3] | outcome [5] | Potency [6] | Potency [8] | Potency [9] | Potency [10] | Potency [11] | Potency [12] | Potency [13]
active: Potency [4] 1.19 µM | Potency [7] 2.98 µM | Potency [16] 4.47 µM

Oc1ccccc1F
active: Potency [11] 35.5 µM
inactive: Potency [1] | Potency [2] | Potency [3] | Potency [4] | outcome [5] | Potency [6] | Potency [7] | Potency [8] | Potency [9] | Potency [10] | Potency [12] | Potency [13]

Cc1ccc([N+](=O)[O-])cc1Cl
inactive: Potency [1] | Potency [2] | Potency [3] | Potency [4] | outcome [5] | Potency [6] | Potency [8] | Potency [9] | Potency [10] | Potency [11] | Potency [12] | Potency [13]
active: Potency [7] 61.9 µM

COc1ccccc1N1CCN(CCCNc2cc(=O)n(C)c(=O)n2C)CC1
active: Potency [8] 11 µM
inactive: Potency [1] | Potency [2] | Potency [3] | Potency [4] | outcome [5] | Potency [6] | Potency [7] | max activation [14] -1.3% | Potency [15] | Potency [16] | Potency [9] | Potency [10] | Potency [11] | Potency [12] | Potency [13]
